Of roughly 8,800 targets only a part is listed; those with a hit were picked by preference. About 0.5% of all pairs of compound and target were hits.
Assays:
Assay in all cases: log2 fold change, soluble protein after heating vs DMSO (PISA); higher = thermal stabilisation; K562 lysate, 10 uM; active = over 0.2 and 3.5 SD of the protein, either way, in both replicates (recomputed)
erlotinib = compound: C#Cc1cccc(Nc2ncnc3cc(OCCOC)c(OCCOC)cc23)c1 [erlotinib]
Outline: (§1)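 A 30 min treatment with 10 μM compound was applied to crude K562 extract at 1 mg/mL protein in PBS pH 7.4 with 1 mM MgCl2. Heating for 3 min spanned 48°C-58°C, after which aliquots were pooled, adjusted to 0.5% NP-40 at 4°C and spun at 21,000xg for 90 min. TMTpro 16plex LC-MS/MS of the supernatant, with channel sums equalised, gave values recorded as log-two fold change in thermal stability against solvent controls, from duplicates.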

[1] = compound: C/C(=N\NC(=O)C1=CC(=CC=C1)S(=O)(=O)N2CCOCC2)/C3=C(C=CC(=C3)Cl)O
Outline: as §1

[2] = compound: C1=CC(=CC=C1C2=NC3=C(N2)C=C(C=C3)C(=O)N)OC4=CC=C(C=C4)Cl
Outline: as §1

[3] = compound: C1=CC2=C(C=CC(=C2)/C=C\3/C(=O)NC(=NCC4=CC=CS4)S3)N=C1
Outline: as §1

[4] = compound: C1=CC2=NC=CN=C2C=C1/C=C/3\C(=O)NC(=O)S3
Outline: as §1

[5] = compound: C1=CC=C(C=C1)C2=NC(=C(N2)C3=CC=NC=C3)C4=CC(=C(C=C4)Cl)O
Outline: as §1

[6] = compound: C1=CC=C2C(=C1)C3=NNC4=CC=CC(=C43)C2=O
Outline: as §1

[7] = compound: C1CCN(C1)C(=O)NC2=CC=CC(=C2)NC3=NC=C(C(=N3)NCCC4=CN=CN4)Br
Outline: as §1

[8] = compound: C1CN(CCC1(CC2=CC=C(C=C2)Cl)N)C3=NC=NC4=C3C=CN4
Outline: as §1

IRAK-1-4 Inhibitor I = compound: C1COCCN1CCN2C3=CC=CC=C3N=C2NC(=O)C4=CC(=CC=C4)[N+](=O)[O-] [IRAK-1-4 Inhibitor I]
Outline: as §1

Measured: log2 fold change

PGRMC1 (UniProt O00264)
inactive: erlotinib -0.032 | [1] -0.378 | [2] 0.025 | [3] -0.029 | [4] 0.003 | [5] 0.018 | [6] -0.004 | [7] 0.008 | [8] 0.013 | IRAK-1-4 Inhibitor I -0.005

PPP1R8 (UniProt Q12972)
inactive: erlotinib 0.002 | [1] -0.032 | [2] 0.029 | [3] 0.002 | [4] -0.012 | [5] 0.008 | [6] 0.007 | [7] -0.009 | [8] 0.02 | IRAK-1-4 Inhibitor I 0.008

PHKG2 (UniProt P15735)
UniProt P15735, sequence (P15735 whole entry, looked up): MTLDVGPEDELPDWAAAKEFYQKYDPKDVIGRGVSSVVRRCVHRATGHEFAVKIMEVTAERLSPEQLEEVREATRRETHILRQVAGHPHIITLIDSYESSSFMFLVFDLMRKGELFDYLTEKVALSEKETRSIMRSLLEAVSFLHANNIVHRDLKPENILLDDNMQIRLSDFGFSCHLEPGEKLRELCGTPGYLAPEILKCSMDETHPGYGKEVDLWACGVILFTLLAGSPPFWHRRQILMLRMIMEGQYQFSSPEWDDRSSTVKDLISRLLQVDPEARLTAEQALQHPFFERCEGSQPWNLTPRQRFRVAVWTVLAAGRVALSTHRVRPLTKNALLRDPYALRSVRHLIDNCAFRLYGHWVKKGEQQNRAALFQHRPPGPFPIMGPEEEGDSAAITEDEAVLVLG
inactive: erlotinib -0.106 | [1] 0.062 | [2] 0.04 | [3] 0.075 | [4] 0.104 | [5] 0.022 | [6] 0.231 | [7] 0.045 | [8] -0.011 | IRAK-1-4 Inhibitor I 0.036

PTP4A1 (UniProt Q93096)
inactive: erlotinib -0.005 | [1] 0.01 | [2] 0.014 | [3] -0.001 | [4] -0.013 | [5] -0.022 | [6] -0.086 | [7] 0.05 | [8] -0.066 | IRAK-1-4 Inhibitor I -0.014

PCBP2 isoform 8 (UniProt Q15366)
inactive: erlotinib 0.118 | [1] -0.287 | [2] 0.024 | [3] 0.001 | [4] -0.039 | [5] 0.087 | [6] -0.041 | [7] -0.088 | [8] 0.01 | IRAK-1-4 Inhibitor I 0.018

PRAME (UniProt P78395)
UniProt P78395, sequence (P78395 whole entry, looked up): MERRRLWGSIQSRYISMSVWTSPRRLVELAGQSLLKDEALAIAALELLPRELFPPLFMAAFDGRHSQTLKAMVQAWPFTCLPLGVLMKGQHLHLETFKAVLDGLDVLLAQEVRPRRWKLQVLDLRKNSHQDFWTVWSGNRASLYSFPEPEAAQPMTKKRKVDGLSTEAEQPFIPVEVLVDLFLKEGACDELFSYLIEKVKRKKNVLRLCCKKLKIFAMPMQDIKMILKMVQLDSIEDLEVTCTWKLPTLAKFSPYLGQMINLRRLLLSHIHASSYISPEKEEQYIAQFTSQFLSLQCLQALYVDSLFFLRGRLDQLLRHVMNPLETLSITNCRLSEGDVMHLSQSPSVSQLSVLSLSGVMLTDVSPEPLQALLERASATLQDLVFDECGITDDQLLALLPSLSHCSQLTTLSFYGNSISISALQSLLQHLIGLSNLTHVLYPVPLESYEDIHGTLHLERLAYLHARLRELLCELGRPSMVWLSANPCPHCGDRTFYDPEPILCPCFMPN
inactive: erlotinib 0.02 | [1] -0.056 | [2] -0.001 | [3] -0.027 | [4] -0.037 | [5] 0.013 | [6] -0.043 | [7] -0.004 | [8] 0.007 | IRAK-1-4 Inhibitor I -0.008

PKN1 isoform 2 (UniProt Q16512)
inactive: erlotinib -0.014 | [1] 0.007 | [2] 0.018 | [3] -0.048 | [4] -0.042 | [5] -0.004 | [6] -0.175 | [7] -0.191 | [8] -0.203 | IRAK-1-4 Inhibitor I -0.174

PIK3R1 (UniProt P27986)
inactive: erlotinib -0.027 | [1] -0.4 | [2] 0.008 | [3] 0.069 | [5] 0.076 | [6] 0.089 | [7] -0.015 | [8] 0 | IRAK-1-4 Inhibitor I 0.1
active: [4] 0.348

PLEKHF1 (UniProt Q96S99)
inactive: erlotinib 0.027 | [1] 0.032 | [2] -0.067 | [3] 0.006 | [4] 0.05 | [5] 0.017 | [6] -0.019 | [7] -0.032 | [8] 0.029 | IRAK-1-4 Inhibitor I -0.024

PCBD2 (UniProt Q9H0N5)
inactive: erlotinib -0.012 | [1] -0.033 | [2] 0.044 | [3] -0.022 | [4] 0.079 | [5] 0.005 | [6] -0.014 | [7] -0.018 | [8] -0.015 | IRAK-1-4 Inhibitor I -0.01

PREP (UniProt P48147)
inactive: erlotinib 0.026 | [1] -0.016 | [2] 0.028 | [3] -0.007 | [4] -0.002 | [5] 0.002 | [6] -0.002 | [7] -0.024 | [8] 0.014 | IRAK-1-4 Inhibitor I -0.007

PLK1 (UniProt P53350)
inactive: erlotinib 0.006 | [1] -0.032 | [2] -0.013 | [3] 0.077 | [4] -0.092 | [5] 0 | [6] -0.147 | [7] -0.069 | [8] 0.143 | IRAK-1-4 Inhibitor I -0.141

PSMB9 (UniProt P28065)
inactive: erlotinib 0.02 | [1] -0.112 | [2] 0.008 | [3] -0.062 | [4] -0.08 | [5] -0.061 | [6] 0.033 | [7] -0.084 | [8] 0.084 | IRAK-1-4 Inhibitor I -0.048

POLR2B (UniProt P30876)
inactive: erlotinib 0.031 | [1] 0.019 | [2] -0.014 | [3] 0.012 | [4] -0.016 | [5] -0.008 | [6] -0.024 | [7] 0.002 | [8] -0.004 | IRAK-1-4 Inhibitor I -0.007

PRKCA (UniProt P17252)
inactive: erlotinib 0.031 | [1] -0.086 | [2] -0.019 | [3] 0.108 | [4] 0 | [5] 0.044 | [6] -0.088 | [7] -0.037 | [8] 0.044 | IRAK-1-4 Inhibitor I 0.005

PDE2A (UniProt O00408)
UniProt O00408, sequence (O00408 whole entry, looked up): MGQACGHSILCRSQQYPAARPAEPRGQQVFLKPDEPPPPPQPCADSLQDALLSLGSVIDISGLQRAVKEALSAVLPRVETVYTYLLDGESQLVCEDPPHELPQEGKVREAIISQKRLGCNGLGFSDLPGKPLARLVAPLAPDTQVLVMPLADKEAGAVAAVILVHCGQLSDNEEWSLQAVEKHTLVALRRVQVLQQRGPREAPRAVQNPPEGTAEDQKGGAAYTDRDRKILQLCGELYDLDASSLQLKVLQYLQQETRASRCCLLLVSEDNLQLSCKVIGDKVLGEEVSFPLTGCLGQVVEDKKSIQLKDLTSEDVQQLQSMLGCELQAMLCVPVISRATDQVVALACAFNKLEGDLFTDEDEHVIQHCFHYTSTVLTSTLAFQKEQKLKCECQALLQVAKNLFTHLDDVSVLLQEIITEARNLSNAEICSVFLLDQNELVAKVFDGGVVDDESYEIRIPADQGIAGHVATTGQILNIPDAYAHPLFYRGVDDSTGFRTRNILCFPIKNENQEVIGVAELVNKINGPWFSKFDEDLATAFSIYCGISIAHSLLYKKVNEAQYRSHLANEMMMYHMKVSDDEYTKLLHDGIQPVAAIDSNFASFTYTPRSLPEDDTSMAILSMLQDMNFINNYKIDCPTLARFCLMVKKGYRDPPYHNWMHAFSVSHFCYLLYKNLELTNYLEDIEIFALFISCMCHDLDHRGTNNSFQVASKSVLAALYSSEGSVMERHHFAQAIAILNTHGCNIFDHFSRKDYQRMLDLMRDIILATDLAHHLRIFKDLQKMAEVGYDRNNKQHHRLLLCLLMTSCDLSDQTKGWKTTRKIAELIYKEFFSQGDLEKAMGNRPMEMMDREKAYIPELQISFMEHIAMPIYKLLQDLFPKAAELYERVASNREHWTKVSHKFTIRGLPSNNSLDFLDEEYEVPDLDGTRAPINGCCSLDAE
inactive: erlotinib -0.015 | [1] 0.082 | [2] 0.12 | [3] -0.337 | [4] -0.055 | [5] 0.249 | [6] -0.257 | [7] 0.001 | [8] -0.027 | IRAK-1-4 Inhibitor I 0.18

PCBP2 (UniProt F8W0G4)
inactive: erlotinib -0.117 | [1] -0.36 | [2] -0.007 | [3] -0.102 | [4] 0.022 | [5] 0.005 | [6] -0.236 | [7] -0.241 | [8] 0.079 | IRAK-1-4 Inhibitor I 0.093

PIP4P2 (UniProt Q8N4L2)
UniProt Q8N4L2, sequence (Q8N4L2 whole entry, looked up): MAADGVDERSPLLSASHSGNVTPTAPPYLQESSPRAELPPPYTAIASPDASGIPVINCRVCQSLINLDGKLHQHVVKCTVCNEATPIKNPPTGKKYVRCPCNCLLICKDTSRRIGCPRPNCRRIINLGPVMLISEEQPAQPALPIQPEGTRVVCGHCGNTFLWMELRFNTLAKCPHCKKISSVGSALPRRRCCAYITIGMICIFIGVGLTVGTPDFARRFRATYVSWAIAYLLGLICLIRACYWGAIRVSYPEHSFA
inactive: erlotinib 0.023 | [1] 0.039 | [2] -0.03 | [3] 0.032 | [4] -0.076 | [5] 0.019 | [6] -0.029 | [7] 0.034 | [8] 0.022 | IRAK-1-4 Inhibitor I -0.054

PRRC2A (UniProt P48634)
inactive: erlotinib -0.026 | [1] -0.018 | [2] 0.073 | [3] -0.002 | [4] 0.006 | [5] -0.09 | [6] 0.014 | [7] 0.01 | [8] 0.006 | IRAK-1-4 Inhibitor I 0.026

PPP1R12B isoform 6 (UniProt O60237)
inactive: erlotinib -0.081 | [1] 0.025 | [2] -0.103 | [3] -0.08 | [4] 0.057 | [5] -0.053 | [6] -0.07 | [7] -0.123 | [8] 0.037 | IRAK-1-4 Inhibitor I 0.153

PRKRA (UniProt O75569)
UniProt O75569, sequence (O75569 whole entry, looked up): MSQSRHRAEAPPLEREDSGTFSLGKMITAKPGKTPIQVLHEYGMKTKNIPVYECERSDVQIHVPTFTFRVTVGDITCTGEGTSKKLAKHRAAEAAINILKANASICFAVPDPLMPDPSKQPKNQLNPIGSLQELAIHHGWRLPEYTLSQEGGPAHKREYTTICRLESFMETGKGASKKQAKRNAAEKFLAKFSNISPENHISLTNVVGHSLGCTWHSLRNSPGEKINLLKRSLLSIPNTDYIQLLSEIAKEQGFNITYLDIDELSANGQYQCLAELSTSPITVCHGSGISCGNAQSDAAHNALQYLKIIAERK
inactive: erlotinib 0.016 | [1] -0.1 | [2] -0.061 | [3] -0.01 | [4] 0.08 | [5] 0.012 | [6] -0.012 | [7] -0.074 | [8] 0.018 | IRAK-1-4 Inhibitor I 0.033

PPM1H (UniProt Q9ULR3)
active: [2] 0.25
inactive: erlotinib -0.048 | [1] -0.045 | [3] 0.021 | [4] -0.049 | [5] 0.009 | [6] 0.011 | [7] -0.039 | [8] 0.101 | IRAK-1-4 Inhibitor I 0.037

PCF11 (UniProt O94913)
inactive: erlotinib 0.031 | [1] -0.063 | [2] 0.014 | [3] 0.008 | [4] -0.044 | [5] -0.025 | [6] -0.028 | [7] 0.005 | [8] 0.005 | IRAK-1-4 Inhibitor I -0.017

PDCD4 (UniProt Q53EL6)
inactive: erlotinib 0 | [1] -0.052 | [2] -0.02 | [3] -0.003 | [4] -0.004 | [5] -0.026 | [6] 0.014 | [7] -0.011 | [8] 0.008 | IRAK-1-4 Inhibitor I 0.015

PDF (UniProt Q9HBH1)
UniProt Q9HBH1, sequence (Q9HBH1 whole entry, looked up): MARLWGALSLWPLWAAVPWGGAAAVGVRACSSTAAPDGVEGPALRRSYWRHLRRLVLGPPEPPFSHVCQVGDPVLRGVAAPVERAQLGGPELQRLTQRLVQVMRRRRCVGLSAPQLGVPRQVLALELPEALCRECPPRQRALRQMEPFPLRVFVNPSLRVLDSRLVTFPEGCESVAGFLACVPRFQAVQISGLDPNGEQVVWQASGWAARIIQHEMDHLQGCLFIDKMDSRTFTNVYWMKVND
inactive: erlotinib 0.033 | [1] 0.07 | [2] -0.072 | [3] 0.005 | [4] -0.066 | [5] 0.066 | [6] -0.013 | [7] 0.047 | [8] -0.063 | IRAK-1-4 Inhibitor I 0.055

PHLDB1 (UniProt Q86UU1)
UniProt Q86UU1, sequence (Q86UU1 whole entry, looked up): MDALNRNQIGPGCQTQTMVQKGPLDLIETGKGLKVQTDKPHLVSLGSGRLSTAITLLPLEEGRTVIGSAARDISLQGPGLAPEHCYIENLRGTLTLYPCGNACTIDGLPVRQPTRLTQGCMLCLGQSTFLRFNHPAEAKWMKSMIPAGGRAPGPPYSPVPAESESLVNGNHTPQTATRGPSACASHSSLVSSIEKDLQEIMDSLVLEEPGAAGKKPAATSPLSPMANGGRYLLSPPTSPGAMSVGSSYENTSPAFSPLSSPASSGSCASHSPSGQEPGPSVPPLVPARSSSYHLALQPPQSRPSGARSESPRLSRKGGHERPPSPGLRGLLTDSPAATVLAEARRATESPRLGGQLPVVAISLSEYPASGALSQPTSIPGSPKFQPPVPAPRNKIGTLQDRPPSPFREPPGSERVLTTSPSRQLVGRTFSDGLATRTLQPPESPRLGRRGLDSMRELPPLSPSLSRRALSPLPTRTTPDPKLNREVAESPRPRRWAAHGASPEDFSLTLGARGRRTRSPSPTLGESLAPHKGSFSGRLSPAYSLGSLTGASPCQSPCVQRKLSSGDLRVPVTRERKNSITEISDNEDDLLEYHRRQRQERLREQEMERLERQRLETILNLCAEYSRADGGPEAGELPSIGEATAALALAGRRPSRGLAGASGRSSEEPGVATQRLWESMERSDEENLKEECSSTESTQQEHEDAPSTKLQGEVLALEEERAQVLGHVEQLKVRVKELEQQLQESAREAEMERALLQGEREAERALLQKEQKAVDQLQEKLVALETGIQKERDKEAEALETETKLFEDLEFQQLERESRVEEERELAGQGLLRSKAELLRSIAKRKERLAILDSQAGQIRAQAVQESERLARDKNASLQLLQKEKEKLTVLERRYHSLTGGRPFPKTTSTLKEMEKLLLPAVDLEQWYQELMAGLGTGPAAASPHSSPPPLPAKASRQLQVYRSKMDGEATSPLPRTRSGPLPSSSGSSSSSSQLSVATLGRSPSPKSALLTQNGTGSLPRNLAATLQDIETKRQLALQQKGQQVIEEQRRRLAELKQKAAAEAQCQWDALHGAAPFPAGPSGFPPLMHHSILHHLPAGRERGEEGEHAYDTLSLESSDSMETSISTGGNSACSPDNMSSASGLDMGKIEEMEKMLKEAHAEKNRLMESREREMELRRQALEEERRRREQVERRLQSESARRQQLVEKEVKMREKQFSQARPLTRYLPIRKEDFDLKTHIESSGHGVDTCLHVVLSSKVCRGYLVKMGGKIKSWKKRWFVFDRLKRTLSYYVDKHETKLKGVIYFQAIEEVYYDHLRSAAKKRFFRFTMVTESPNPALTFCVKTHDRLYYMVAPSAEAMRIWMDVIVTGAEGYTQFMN
inactive: erlotinib 0.01 | [1] -0.044 | [2] 0.032 | [3] -0.081 | [4] -0.031 | [5] 0.101 | [6] -0.158 | [7] -0.032 | [8] 0.068 | IRAK-1-4 Inhibitor I -0.044

PRKDC (UniProt P78527)
inactive: erlotinib 0.021 | [1] -0.064 | [2] -0.029 | [3] 0.135 | [5] 0.037 | [6] 0.068 | [7] 0.122 | [8] -0.041 | IRAK-1-4 Inhibitor I 0.02
active: [4] 0.927

PLIN2 (UniProt Q99541)
inactive: erlotinib 0.013 | [1] 0.024 | [2] -0.093 | [3] 0.004 | [4] 0.028 | [5] -0.015 | [6] -0.045 | [7] 0.021 | [8] -0.042 | IRAK-1-4 Inhibitor I 0

PGPEP1 (UniProt Q9NXJ5)
UniProt Q9NXJ5, sequence (Q9NXJ5 whole entry, looked up): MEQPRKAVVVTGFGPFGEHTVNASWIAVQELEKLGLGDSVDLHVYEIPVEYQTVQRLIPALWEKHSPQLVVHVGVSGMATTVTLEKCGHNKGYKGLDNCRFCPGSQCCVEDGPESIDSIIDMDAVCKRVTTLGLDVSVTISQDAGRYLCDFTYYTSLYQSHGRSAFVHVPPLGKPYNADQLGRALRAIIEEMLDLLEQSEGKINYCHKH
inactive: erlotinib -0.003 | [1] 0.102 | [2] -0.053 | [3] -0.046 | [4] 0.013 | [5] 0.014 | [6] -0.018 | [7] -0.059 | [8] 0.001 | IRAK-1-4 Inhibitor I -0.003

— the supplement of paper PMC10849652
